# According to PubChem BioAssay (Tox21):
# Several values for one entry are separate records, joined by “and”; a condition that tells them apart may be missing. Equal entries are not always repeated. Records with an inconclusive call do not appear. Where a call stands in place of a potency, no number is given. Some structures have more than one record in an assay (separate samples or runs), and their calls can disagree. Activity calls are given as the source filed them. Unless noted, calls come from the whole dose curve; as a rule, active = well fitted curve in the direction sought with a large enough effect in the repeat runs; inconclusive = weak or mixed curves; inactive = no such curve, though single readings can be large; an effect the other way counts as inactive or inconclusive.
# Tests used:
# [1] = biological target: Thyrotropin receptor (Homo sapiens) (UniProt P16473); assay: qHTS assay to identify small molecule agonists of the thyroid stimulating hormone receptor (TSHR) signaling pathway (AID 1224843; calls by dose curve; note: nearly all actives have a fitted effect of over 45% in size; note: potency is the fitted concentration of half-maximal effect)
# Thyrotropin receptor (Homo sapiens), sequence (P16473 whole entry, looked up): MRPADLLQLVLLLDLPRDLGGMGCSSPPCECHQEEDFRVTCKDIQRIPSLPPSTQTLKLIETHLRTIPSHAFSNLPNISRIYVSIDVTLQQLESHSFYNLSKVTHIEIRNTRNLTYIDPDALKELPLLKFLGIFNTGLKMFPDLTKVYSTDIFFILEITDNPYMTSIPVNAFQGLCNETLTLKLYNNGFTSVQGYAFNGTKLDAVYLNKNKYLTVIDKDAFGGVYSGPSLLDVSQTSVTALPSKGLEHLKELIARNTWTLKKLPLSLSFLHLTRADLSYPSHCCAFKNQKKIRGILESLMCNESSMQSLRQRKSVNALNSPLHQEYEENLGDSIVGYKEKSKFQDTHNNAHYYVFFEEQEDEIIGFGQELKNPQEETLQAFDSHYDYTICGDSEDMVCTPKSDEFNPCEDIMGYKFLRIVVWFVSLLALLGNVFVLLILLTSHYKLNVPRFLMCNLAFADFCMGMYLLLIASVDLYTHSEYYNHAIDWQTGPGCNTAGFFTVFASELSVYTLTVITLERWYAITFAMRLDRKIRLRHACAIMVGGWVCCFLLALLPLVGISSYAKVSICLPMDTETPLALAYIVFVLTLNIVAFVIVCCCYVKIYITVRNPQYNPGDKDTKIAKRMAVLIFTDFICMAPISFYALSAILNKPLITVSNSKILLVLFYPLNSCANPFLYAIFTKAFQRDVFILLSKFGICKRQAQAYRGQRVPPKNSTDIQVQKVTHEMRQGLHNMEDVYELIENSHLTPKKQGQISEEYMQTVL
# Summary of the method: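 Agonist-mode screen: TSHR HEK293 cells received test chemicals for half an hour at room temperature, then HTRF cAMP detection reagents for one hour prior to fluorescence measurement. Each chemical ran as a 15-concentration series, triplicated.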
# [2] = qHTS assay to identify small molecule agonists of H2AX (AID 1224845; active = well fitted activation curve with a large enough effect in the signal ratio in the repeat runs, not every such curve was filed as active; the % refers to the signal ratio)
# Summary of the method: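 Wild-type CHO-K1 cells, plated overnight, exposed 3hr at 37C to 15 concentrations (0.76% DMSO final). Lysed, then HTRF anti-pH2AX (S139) cryptate and anti-H2AX-d2 antibodies, 24 hr room temperature; 665/620 nm emission read.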
# [3] = qHTS assay to identify small molecule agonists of H2AX - cell viability counter screen (AID 1224847; calls by dose curve; note: nearly all actives have a fitted effect of over 30% in size; note: potency is the fitted concentration of half-maximal effect)
# Summary of the method: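 For this counter screen, overnight-attached CHO-K1 cells received test compounds (15 concentrations, 0.76% DMSO final); 3 hr later at 37C, CellTiter-Glo reagent was added and luminescence recorded after 30 min at room temperature.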
# [4] = qHTS RealTime-Glo MT Cell Viability Assay in HepG2 cells - 24 hour (AID 1224867); note: nearly all actives have a fitted effect of over 50% in size; note: potency is the fitted concentration of half-maximal effect
# Summary of the method: (§1)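 HepG2 suspension premixed with RealTime-Glo reagents is plated at 600 cells per well and left 5 h at 37 C/5% CO2. Compounds in DMSO then go in, and bioluminescence reflecting viable cell number is recorded over 40 h.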
# [5] = qHTS RealTime-Glo MT Cell Viability Assay in HEK293 cells - 32 hour (AID 1224868); note: nearly all actives have a fitted effect of over 50% in size; note: potency is the fitted concentration of half-maximal effect
# Summary of the method: (§2)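 Reads taken at 0, 8, 16, 24, 32 and 40 h from the same wells. HEK293 cells (600/well) carried RealTime-Glo reagents from seeding, with compound added after a 5 h settle at 37 C.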
# [6] = A CellTox Green Cytotoxicity Assay to monitor cytotoxicity in HEK293 cells - 0 hour (AID 1224869); note: nearly all actives have a fitted effect of over 50% in size; note: potency is the fitted concentration of half-maximal effect
# Summary of the method: (§3)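 Homogeneous no-lysis format: HEK293 cell suspension mixed with CellTox Green reagent, seeded, incubated 5 h at 37 C/5% CO2, then dosed by pintool with compound in DMSO.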
# [7] = A CellTox Green Cytotoxicity Assay to monitor cytotoxicity in HEK293 cells - 40 hour (AID 1224871); note: nearly all actives have a fitted effect of over 45% in size; note: potency is the fitted concentration of half-maximal effect
# Summary of the method: as §3
# [8] = qHTS RealTime-Glo MT Cell Viability Assay in HEK293 cells - 16 hour (AID 1224872); note: nearly all actives have a fitted effect of over 50% in size; note: potency is the fitted concentration of half-maximal effect
# Summary of the method: as §2
# [9] = qHTS RealTime-Glo MT Cell Viability Assay in HepG2 cells - 8 hour (AID 1224873); note: nearly all actives have a fitted effect of over 55% in size; note: potency is the fitted concentration of half-maximal effect
# Summary of the method: (§4)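 HepG2 cells (600/well) mixed with RealTime-Glo MT reagent, settled 5 h at 37 C/5% CO2 before compound addition. Nonlytic NanoLuc luminescence from viable-cell prosubstrate reduction read repeatedly during 40 h treatment at 37 C.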
# [10] = qHTS RealTime-Glo MT Cell Viability Assay in HEK293 cells - 40 hour (AID 1224874); conditions: RealTime-Glo luminescence; max response: stronger effect = lower value; note: nearly all actives have a fitted effect of over 50% in size; note: potency is the fitted concentration of half-maximal effect
# Summary of the method: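 Measured as luminescence from the same continuously cultured HEK293 wells at successive time points (0, 8, 16, 24, 32, 40 h) after compound addition. Reagent present from seeding; dosing at 5 h; incubation 37 C.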
# [11] = A CellTox Green Cytotoxicity Assay to monitor cytotoxicity in HEK293 cells - 24 hour (AID 1224875); note: nearly all actives have a fitted effect of over 45% in size
# Summary of the method: as §3
# [12] = A CellTox Green Cytotoxicity Assay to monitor cytotoxicity in HepG2 cells - 16 hour (AID 1224876); note: nearly all actives have a fitted effect of over 45% in size; note: potency is the fitted concentration of half-maximal effect
# Summary of the method: (§5)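 Fluorescent DNA-binding dye, 600 HepG2 cells/well, 5 h preincubation then compound in DMSO; same plates read at 0–40 h, 37 C.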
# [13] = qHTS RealTime-Glo MT Cell Viability Assay in HepG2 cells - 32 hour (AID 1224877); note: nearly all actives have a fitted effect of over 55% in size; note: potency is the fitted concentration of half-maximal effect
# Summary of the method: as §1
# [14] = A CellTox Green Cytotoxicity Assay to monitor cytotoxicity in HepG2 cells - 24 hour (AID 1224878); note: nearly all actives have a fitted effect of over 45% in size; note: potency is the fitted concentration of half-maximal effect
# Summary of the method: as §5
# [15] = A CellTox Green Cytotoxicity Assay to monitor cytotoxicity in HepG2 cells - 40 hour (AID 1224879); note: nearly all actives have a fitted effect of over 40% in size; note: potency is the fitted concentration of half-maximal effect
# Summary of the method: as §5
# [16] = qHTS assay to identify small molecule agonists of the hypoxia (HIF-1) signaling pathway - cell viability counter screen (AID 1224844; calls by dose curve; note: nearly all actives have a fitted effect of over 50% in size; note: potency is the fitted concentration of half-maximal effect)
# Summary of the method: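 Same wells as the HIF-1 reporter screen; ME-180 cells carrying HRE-bla, 17 hr treatment at 37C; CellTiter-Glo luminescence read after 30 min at room temperature.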
# [17] = qHTS assay to identify small molecule agonists of the hypoxia (HIF-1) signaling pathway (AID 1224846; active = well fitted activation curve with a large enough effect in the signal ratio in the repeat runs, not every such curve was filed as active; the % refers to the signal ratio)
# Summary of the method: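 In ME-180 cells bearing an HRE-bla construct, 17 h treatment with DMSO-dissolved compounds at 37C was followed by CCF4-AM loading to quantify reporter induction.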
# [18] = qHTS assay to identify small molecule antagonists of the estrogen related receptor (ERR) signaling pathway from Tox21 library (AID 1224848); note: nearly all actives have a fitted effect of over 50% in size; note: potency is the fitted concentration of half-maximal effect
# Summary of the method: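 Quantitative high-throughput format: ERR reporter cells (2,000/well) pre-incubated 6 h, treated 18 h at 37 C with compounds in DMSO alongside positive and negative controls, then read by ONE-Glo luminescence.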
# [19] = qHTS RealTime-Glo MT Cell Viability Assay in HepG2 cells - 40 hour (AID 1224870); note: nearly all actives have a fitted effect of over 50% in size; note: potency is the fitted concentration of half-maximal effect
# Summary of the method: as §4
# [20] = qHTS assay to identify small molecule agonists of the estrogen related receptor (ERR) signaling pathway from Tox21 library (AID 1224849; calls by dose curve; note: nearly all actives have a fitted effect of over 15% in size); conditions: ERR reporter cell line, ONE-Glo luciferase, 18 h; at 92.4 µM (top of the series)
# Summary of the method: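 Reporter cells (ERR, NTP source) treated with Tox21 10K compounds 18 h, 37 C. Readout: ONE-Glo luminescence, 30 min RT.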
smiles,measurement,setting,value
CCCc1c(OCCCCc2nn[nH]n2)ccc(C(C)=O)c1O,Potency,[1],inactive
same,outcome,[2],inactive
same,Potency,[3],inactive
same,Potency,[4],inactive
same,Potency,[5],inactive
same,Potency,[6],inactive
same,Potency,[7],inactive
same,Potency,[8],inactive
same,Potency,[9],inactive
same,max response,[10],0.608% (inactive) and 1.1% (inactive)
same,Potency,[11],inactive
same,Potency,[12],inactive
same,Potency,[13],inactive
same,Potency,[14],inactive
same,Potency,[15],inactive
C[C@]12CCC(=O)C=C1CC[C@@H]1[C@@H]2C(=O)C[C@@]2(C)[C@H]1CC[C@]2(O)C(=O)CO,outcome,[2],inactive
same,Potency,[3],inactive
same,Potency,[4],inactive
same,Potency,[5],inactive
same,Potency,[6],inactive
same,Potency,[7],inactive
same,Potency,[8],inactive
same,Potency,[9],inactive
same,max response,[10],-10% (inactive) and -11.4% (inactive)
same,Potency,[11],inactive
same,Potency,[12],inactive
same,Potency,[13],inactive
same,Potency,[14],inactive
same,Potency,[15],inactive
O=CCCCC=O,Potency,[16],21.1 µM (active) and 19.5 µM (active)
same,Potency,[17],inactive
same,Potency,[3],inactive
same,Potency,[18],inactive
same,Potency,[5],42.1 µM (active) and inactive
same,Potency,[6],inactive
same,Potency,[19],inactive
same,Potency,[7],inactive
same,Potency,[8],inactive
same,Potency,[9],inactive
same,Potency,[10],42.1 µM (active)
same,max response,[10],3.08% (inactive)
same,Potency,[11],inactive
same,Potency,[12],inactive
same,Potency,[13],inactive
NC=O,Potency,[16],inactive
same,Potency,[17],inactive
same,Potency,[3],inactive
same,Potency,[18],inactive
same,"activity change, positive = activation",[20],6.78% (inactive) and -1.46% (inactive)
same,Potency,[4],inactive
same,Potency,[5],inactive
same,Potency,[6],inactive
same,Potency,[19],inactive
same,Potency,[7],inactive
same,Potency,[8],inactive
same,Potency,[9],inactive
same,max response,[10],-1.02% (inactive) and -20.4% (inactive)
same,Potency,[11],inactive
same,Potency,[12],inactive
same,Potency,[13],inactive
same,Potency,[14],inactive
same,Potency,[15],inactive
Brc1cc(Oc2cc(Br)c(Br)c(Br)c2Br)c(Br)c(Br)c1Br,Potency,[1],inactive
same,Potency,[17],inactive
same,Potency,[3],inactive
same,Potency,[5],inactive
same,Potency,[6],inactive
same,Potency,[19],inactive
same,Potency,[7],inactive
same,Potency,[8],inactive
same,Potency,[9],inactive
same,max response,[10],-1.03% (inactive) and -0.229% (inactive)
same,Potency,[11],inactive
same,Potency,[12],inactive
same,Potency,[13],inactive
same,Potency,[14],inactive
same,Potency,[15],inactive
COC(=O)Nc1nc2ccc(S(=O)c3ccccc3)cc2[nH]1 (stereo not drawn),Potency,[17],inactive
same,Potency,[3],inactive
same,Potency,[18],inactive
same,Potency,[4],inactive
same,Potency,[5],9.76 µM (active) and 952 nM (active)
same,Potency,[6],inactive
same,Potency,[19],inactive
same,Potency,[7],inactive
same,Potency,[8],1.34 µM (active)
same,Potency,[9],inactive
same,Potency,[10],0.756 µM (active)
same,Potency,[11],inactive
same,Potency,[13],inactive
same,Potency,[14],inactive and 10.7 µM (active)
same,Potency,[15],848 nM (active)
Cc1[nH]c(=O)c(C#N)cc1-c1ccncc1,Potency,[16],inactive
same,outcome,[2],inactive
same,Potency,[3],inactive
same,Potency,[5],inactive
same,Potency,[6],inactive
same,Potency,[7],inactive
same,Potency,[8],inactive
same,Potency,[9],inactive
same,max response,[10],0.254% (inactive) and -5.73% (inactive)
same,Potency,[11],inactive
same,Potency,[13],inactive
same,Potency,[14],inactive
same,Potency,[15],inactive
OC(CCl)CCl,Potency,[1],inactive
same,Potency,[17],inactive
same,Potency,[3],inactive
same,Potency,[5],inactive
same,Potency,[6],inactive
same,Potency,[19],inactive
same,Potency,[7],inactive
same,Potency,[8],inactive
same,Potency,[9],inactive
same,max response,[10],2.58% (inactive) and 9.25% (inactive)
same,Potency,[11],inactive
same,Potency,[12],inactive
same,Potency,[13],inactive
same,Potency,[14],inactive
same,Potency,[15],inactive
c1cc(N(CC2CO2)CC2CO2)ccc1OCC1CO1 (stereo not drawn),Potency,[1],inactive
same,Potency,[3],inactive
same,Potency,[18],61.2 µM (active) and 54.5 µM (active)
same,Potency,[4],inactive
same,Potency,[5],24.6 µM (active) and 21.9 µM (active)
same,Potency,[6],inactive
same,Potency,[7],inactive
same,Potency,[8],inactive
same,Potency,[9],inactive
same,Potency,[10],19.5 µM (active) and 15.5 µM (active)
same,Potency,[11],inactive
same,Potency,[13],inactive
same,Potency,[14],inactive
same,Potency,[15],inactive
O=C(c1ccc(OCCN2CCCCC2)cc1)c1c(-c2ccc(O)cc2)sc2cc(O)ccc12,Potency,[16],43.7 µM (active) and 49 µM (active) and inactive
same,outcome,[2],inactive
same,Potency,[3],113 µM (active) and inactive
same,Potency,[4],54.9 µM (active) and inactive
same,Potency,[5],19.5 µM (active) and 23.9 µM (active)
same,Potency,[6],inactive
same,Potency,[7],55 µM (active) and 54.9 µM (active)
same,Potency,[8],19.5 µM (active) and 21.9 µM (active)
same,Potency,[9],inactive
same,Potency,[10],17.4 µM (active) and 21.9 µM (active) and 23.9 µM (active)
same,Potency,[12],inactive
same,Potency,[13],55 µM (active) and 54.9 µM (active) and inactive
same,Potency,[14],55 µM (active) and 54.9 µM (active)
same,Potency,[15],49 µM (active) and 26.8 µM (active)
COC(=O)C1=C(C)NC(C)=C(C(=O)OCCN(C)Cc2ccccc2)C1c1cccc([N+](=O)[O-])c1 (stereo not drawn),Potency,[1],30.5 µM (active)
same,outcome,[2],inactive
same,Potency,[3],44.7 µM (active) and 49.2 µM (active)
same,Potency,[5],21.7 µM (active) and 16.9 µM (active)
same,Potency,[6],inactive
same,Potency,[19],43.4 µM (active)
same,Potency,[7],inactive
same,Potency,[8],21.7 µM (active) and 16.9 µM (active)
same,Potency,[9],24.4 µM (active) and 19 µM (active)
same,Potency,[10],24.4 µM (active) and 16.9 µM (active)
same,Potency,[11],inactive
same,Potency,[12],inactive
same,Potency,[13],43.4 µM (active)
same,Potency,[14],48.7 µM (active) and inactive
same,Potency,[15],48.7 µM (active) and inactive
CC1=CC2C3CC(C=C3C)C2C1 (stereo not drawn),Potency,[1],inactive
same,Potency,[17],inactive
same,Potency,[3],inactive
same,Potency,[18],inactive
same,"activity change, positive = activation",[20],0.676% (inactive) and -14.6% (inactive)
same,Potency,[5],inactive
same,Potency,[6],inactive and 38.9 µM (active)
same,Potency,[7],inactive and 38.9 µM (active)
same,Potency,[8],inactive
same,Potency,[9],inactive
same,max response,[10],6.31% (inactive) and 1.24% (inactive)
same,Potency,[12],inactive and 24.5 µM (active)
same,Potency,[13],inactive
same,Potency,[14],inactive and 27.5 µM (active)
same,Potency,[15],inactive and 38.9 µM (active)
